Compound activity as filed in PubChem BioAssay.
Rows were chosen to be rich in hits. Some 8.5% of all compounds tested hit in one or more screens of this group.
Sfp inh = qHTS Assay for Inhibitors of Bacillus subtilis Sfp phosphopantetheinyl transferase (PPTase) | 3.5% of 310,000 active | AID 1490, 2009 | Potency, µM, without a hit: largest response in the series, negative = inhibition, actives largely listed as inhibitors | 4'-phosphopantetheinyl transferase ffp (Bacillus subtilis), Q9F4F7 | Biochemical Sfp PPTase activity, qHTS; active = well fitted curve in the direction sought with a large enough effect; inconclusive = small, poorly fitted or top-dose-only effect, or another doubt; inactive = no such curve, though single readings can be large; an effect the other way counts as inactive or inconclusive;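 note: the enzyme is Sfp with the accession as filed and its product quenches rhodamine fluorescence; potency is the fitted concentration of half-maximal effect; 0% = enzyme reaction without inhibitor and -100% = no enzyme wells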
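Fluorescence-quenching assay with 15 nM Sfp, 5 uM rhodamine-CoA and 12.5 uM BHQ-2-labelled ybbR peptide in pH 7.6 Hepes/MgCl2 buffer. Enzyme was pre-incubated with compound for 15 min at room temperature. Rate was taken from the 30-min fluorescence change (525/598 nm).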
GoLoco inh red = qHTS Assay for Inhibitors of RGS12 GoLoco Motif Activity (Red Fluorophore) | Gai1:RGS12 GoLoco peptide FP, rhodamine, 10 min | Potency, µM (highest dose often 61.6 µM), for the others: at the top dose activity, negative = inhibition, actives largely listed as inhibitors | 0.44% of 230,000 active | AID 880, 2007; active = well fitted inhibition curve with a large enough effect, not every such curve was filed as active; inactive = no such curve, though single readings can be large or run the other way; note: potency is the fitted concentration of half-maximal effect; nearly all actives have a fitted effect of over 30% in size
Target sequence (P63096 whole entry, looked up): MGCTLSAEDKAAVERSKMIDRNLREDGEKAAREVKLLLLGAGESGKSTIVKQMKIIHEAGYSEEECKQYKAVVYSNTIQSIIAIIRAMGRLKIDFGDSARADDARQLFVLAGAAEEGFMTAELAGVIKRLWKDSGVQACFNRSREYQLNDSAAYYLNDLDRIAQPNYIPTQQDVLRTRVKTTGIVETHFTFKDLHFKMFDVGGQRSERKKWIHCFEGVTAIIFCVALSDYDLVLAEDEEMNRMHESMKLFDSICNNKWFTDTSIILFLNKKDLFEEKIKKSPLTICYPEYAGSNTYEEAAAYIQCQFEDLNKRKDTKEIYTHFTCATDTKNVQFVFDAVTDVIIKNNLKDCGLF
NPSR antag = qHTS Assay for Antagonists of the Neuropeptide S Receptor: cAMP Signal Transduction; Q6W5P4; CHO-NPSR cells, cAMP TR-FRET, antagonist mode; Potency, µM (doses to about 38.3 µM), for the others: top-dose activity change, negative = inhibition, actives largely listed as inhibitors; 1% of 220,000 active; AID 1461, 2008; active = well fitted curve in the direction sought with a large enough effect; inconclusive = small, poorly fitted or top-dose-only effect, or another doubt; inactive = no such curve, though single readings can be large; an effect the other way counts as inactive or inconclusive; note: potency is the fitted concentration of half-maximal effect; nearly all actives have a fitted effect of over 50% in size
KDM4E inh = qHTS Assay for Inhibitors of Human Jumonji Domain Containing 2E (JMJD2E); Lysine-specific demethylase 4E (Homo sapiens), B2RXH2; JMJD2E catalytic domain, FDH-coupled NADH fluorescence (FDH is formaldehyde dehydrogenase); Potency, µM (doses to about 57.1 µM), for inactives: at the highest dose activity change, negative = inhibition, hits mostly inhibitors; 1.6% of 230,000 active; AID 2147, 2009;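 note: potency is the fitted concentration of half-maximal effect; 0% = wells with enzyme and -100% = buffer wells without enzyme; nearly all actives have a fitted effect of over 50% in size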
Target sequence (B2RXH2 1-337 limits assumed): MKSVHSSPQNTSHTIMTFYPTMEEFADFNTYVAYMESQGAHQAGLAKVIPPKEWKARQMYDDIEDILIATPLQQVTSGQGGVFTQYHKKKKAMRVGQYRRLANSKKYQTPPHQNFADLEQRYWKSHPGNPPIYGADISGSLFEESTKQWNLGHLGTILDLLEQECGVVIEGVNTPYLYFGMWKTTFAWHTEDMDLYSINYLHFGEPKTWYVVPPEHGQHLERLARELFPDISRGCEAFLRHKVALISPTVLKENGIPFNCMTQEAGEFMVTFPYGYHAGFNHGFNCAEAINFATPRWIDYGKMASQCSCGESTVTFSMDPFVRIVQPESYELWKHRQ
Coupling enz = qHTS Assay for Inhibitors of Fructose-1,6-bisphosphate Aldolase from Giardia Lamblia: Coupling assay counterscreen. coupling enzyme system counterscreen, AmpLite Red fluorescence. activity change, negative = inhibition, % at 58.2 µM, hits read low. 0.67% of 290,000 active; in the data active = activity change below about -30%
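Counterscreen of the coupled detection system alone, without aldolase: glyceraldehyde-3-phosphate coupling enzymes plus AmpLite Red readout. Compounds at 57.5 uM final, 10 min RT preincubation, 20 min RT reaction, fluorescence 525/598 nm.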
ALDH1A1 inh = qHTS Assay for Inhibitors of Aldehyde Dehydrogenase 1 (ALDH1A1) | Purified ALDH1A1, NADH fluorescence, propionaldehyde substrate | Potency, µM (titrated, usually from 75.3 µM), for the others: top-dose activity, negative = inhibition, hits mostly inhibitors | 7.3% of 220,000 active;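 note: potency is the fitted concentration of half-maximal effect; plate controls were no enzyme wells and a reference inhibitor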
* = called active by the depositor; ? = inconclusive; . = no result given; ! = a repeat was not active; [ ] = remark or other dose. Unless noted, calls come from the whole dose curve; as a rule, active = well fitted inhibition curve with a large enough effect (not every such curve was filed as active); inconclusive = small, poorly fitted or top-dose-only effect, or another doubt; inactive = no such curve, though single readings can be large or run the other way. Unless noted, % is set by controls: 0 for no effect and ±100 for the full control effect.

SMILES	Sfp inh	GoLoco inh red	NPSR antag	KDM4E inh	Coupling enz	ALDH1A1 inh
Cc1cc2c(cc1S(=O)(=O)CCC(=O)NC1CCCCC1C)OCC(=O)N2 (stereo unspecified)	5%	.	.	.	2	.
COc1ccccc1CNS(=O)(=O)c1ccc(-c2cnc(C3CC3)o2)cc1	-7%	.	.	.	.	.
CC(=O)C1=C(O)C(=O)N(c2ccc(O)cc2)C1c1ccccc1[N+](=O)[O-] (stereo unspecified)	35µM*	.	.	.	-1	.
C=CCN1C(=O)NC(c2ccccc2)(C(F)(F)F)S/C1=C(\C#N)c1nnc(N2CCOCC2)n1-c1ccccc1 (stereo unspecified)	-6%	-9%	-47%	1%	0	?
COC(=O)c1ccc2c(=O)n(-c3ccccc3F)c(=S)[nH]c2c1	-6%	-3%	-37%	?	-2	16µM*
COc1ccccc1N1CCN(S(=O)(=O)c2ccc(NC(C)=O)cc2)CC1	9%	.	.	.	-3	.
COc1ccc(-c2nnc3n2N=C(c2ccccc2OC)CS3)c(OC)c1	-11%	.	.	.	0	.
CN(C)c1ccc(CNc2ncnc3sccc23)cc1	-6%	.	.	.	3	.
NS(=O)(=O)c1ccc(N=Nc2ccc(=O)[nH]c2O)cc1	?	-51%	28%	-7%	-32*	-16%
N#C/C(=N\Nc1ccc([N+](=O)[O-])cc1)C(N)=S	45µM*	161%	?	-19%	-1	.
CC(C)(C)Cc1nnc(NC(=O)c2ccc([N+](=O)[O-])cc2)s1	4%	5%	7%	0%	2	-2%
COc1ccc(CNc2nccs2)cc1OC	16%	.	.	.	2	.
C=C1c2cccc(O)c2C(O)=C2C(=O)[C@]3(O)C(O)=C(C(N)=O)C(=O)[C@@H](N(C)C)[C@@H]3[C@@H](O)[C@H]12	35µM*	-45%	-15%	?	-2	-2%
COc1ccc(/C=C(/NC(=O)c2ccccc2)C(=O)N2CCCC2)cc1	13%	.	.	.	-2	.
CC(=O)Nc1ccc2c(CSc3nnc(N)s3)cc(=O)oc2c1	7%	1%	-12%[7.67 µM]	-6%	5	.
CCOC(=O)CSc1nc2c(sc3ccccc32)c(=O)n1CCCN1CCOCC1	-2%	8%	-17%[46.1 µM]	?	1	14µM*
Cc1ccc(N2C(=O)CC(Sc3ccccc3C(=O)O)C2=O)cc1C (stereo unspecified)	50µM*	-15%	10%	-12%	2	0.45µM*
S=c1[nH]cc(-c2ccccc2)n1-c1ccccc1	45µM*	-4%	-3%[46.1 µM]	-14%	-1	3.2µM*
CC(NC(=O)CN(C)Cc1cccs1)c1ccccc1 (stereo unspecified)	20%	-2%	-11%	2%	0	-6%
COC(=O)c1ccc(C)c(NC(=O)CCc2ccc(OC)cc2)c1	89µM*	-27%	3%	0%	3	20µM*
O=[n+]1c2c(n([O-])c3cc(F)c(N4CCCC4)cc31)CCCC2	9%	-31%	-19%[46.1 µM]	?	-10	20µM*
CCOC(=O)c1cccc(NC(=O)CCS(=O)(=O)c2cccc3nsnc23)c1	-22%	33%	16%[46.1 µM]	?	2	22µM*
Cc1ccc(C2=Nc3ccccc3NC(C)(c3ccc(C)o3)C2)o1 (stereo unspecified)	-23%	14%	-11%[46.1 µM]	?	-4	22µM*
C=CCOC(=O)C1=C[C@H](C2CC2)[C@@H](CCCO)[C@H](OCC)O1	21%	5%	11%	-6%	0	28µM*
CC(C)Oc1ccc(Cc2cnc(=S)[nH]c2N)cc1	4%	1%	5%	-8%	0	-4%
SMILES	Sfp inh	GoLoco inh red	NPSR antag	KDM4E inh	Coupling enz	ALDH1A1 inh
O=C(O)c1ccc2c(c1)C(=O)N(c1cccc(C(=O)/C=C/c3ccccc3)c1)C2=O	?	-5%	8%	8%	9	0.71µM*
COC(=O)c1ccccc1-c1ccc(/C=N/NC(N)=O)o1	5%	-1%	4%	?	-1	.
CC(C(=O)Nc1ccc(O)cc1C(=O)O)N1C(=O)/C(=C\c2cccs2)SC1=S (stereo unspecified)	22µM*	.	.	.	.	.
S=c1nc(-c2ccc(Cl)cc2)[nH][nH]1	45µM*	1%	-3%	?	6	.
Cc1[nH]c2ccccc2c1C(=O)C(=O)N1CCN(c2cccc(Cl)c2)CC1	15%	.	.	.	.	.
O=C(O)c1ccccc1NS(=O)(=O)c1ccccc1F	.	.	.	.	.	2%
Cc1ccc(C(=O)NCCc2ccc(S(=O)(=O)N3CCCC3)cc2)cc1	9%	-4%	-7%	13%	2	?
COc1ccc(CNC(=O)C2CCN(S(=O)(=O)c3ccccc3)CC2)cc1	17%	.	.	.	1	.
COCc1[nH]c(=S)c(C#N)cc1C(=O)OC	8.9µM*	-26%	-40%	25µM*	0	.
COc1cc(Cl)ccc1OCc1cc(C(=O)N(C)CC2CCCCO2)no1 (stereo unspecified)	9%	.	.	.	3	.
CC(=O)Nc1ccc(NC(=O)COC(=O)c2c(C)nn(-c3ccccc3)c2C)cc1	5%	-5%	-2%	-12%	2	22µM*
Cn1c(=O)n(C)c2cc(NC(=O)CCl)ccc21	2%	9%	-9%[46.1 µM]	-20%	6	0.71µM*
CCCCC1CCC(C(=O)N(C)CC(=O)Nc2cccc(F)c2)CC1 (stereo unspecified)	9%	.	.	.	.	.
O=C(C[n+]1cn(C(F)F)c2ccccc21)c1ccc(OC(F)F)cc1	-22%	-24%	-59%	-8%	0	9.5µM*
COc1cc2c(cc1OC)C(=S)NC1(CCCC1)C2	21%	9%	-28%	-6%	-1	?
CCN(CC)S(=O)(=O)c1ccc2c(c1)c(=O)c(C(=O)NCc1cccs1)cn2C	17%	-4%	-15%	7%	1	11µM*
Cc1cc(C)c2cc(C(=O)N3CCc4ccccc4C3)[nH]c2c1	-28%	4%	-15%	-6%	0	.
S=C(NN=C(C1CC1)C1CC1)Nc1ccccc1	20µM*	8%	-1%[46.1 µM]	-3%	-1	25µM*
COc1ccc(Cl)cc1NC(=S)N1CC(C)OC(C)C1 (stereo unspecified)	-9%	.	.	.	2	.
CC1=C(C(=O)OCC(C)C)C(c2cccc(F)c2)N2C(=O)C(C)SC2=N1 (stereo unspecified)	34%	5%	?	3%	1	0.45µM*
CC(C)(c1ccccc1)c1ccc(OCC(O)CNC2CCN(Cc3ccccc3)CC2)cc1 (stereo unspecified)	79µM*	-12%	?	10µM*	-4	?
